About 2,000 (36%) of roughly 5,500 compounds were called active. Another 18% or so got no clear call; they are omitted. Rule as the data show it: active = normalized growth mostly below about 0.91 (no sharp cut-off); inconclusive = no clear call, values can overlap the other calls; inactive = mostly above about 0.92. Some of the results follow. Where a SMILES comes first, the peptide text is derived from it. Bridges are numbered along the chain shown (N, C = ends). [ ]: non-standard residue; d: D form. The star is where a group is joined. Octanoyl(6-Me) = CCC(C)CCCCC(=O)*; Dab = NCC[CH](N)C(=O)O
Assay: chemical genetic growth profiling, strain panel (AID 1159580);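 also: tested at 20 µM; growth read once vehicle control cultures reached saturation at 30 °C; 1 = growth at the plate median or of vehicle wells; lower values mean less growth of the strain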
Details: growth OD

Measured: normalized growth

CCC(C)CCCCC(=O)NC(CCN)C(=O)NC(C(=O)NC(CCN)C(=O)NC1CCNC(=O)C(C(C)O)NC(=O)C(CCN)NC(=O)C(CCN)NC(=O)C(CC(C)C)NC(=O)C(Cc2ccccc2)NC(=O)C(CCN)NC1=O)C(C)O (configuration not stated) ({Octanoyl(6-Me)}-[Dab]T[Dab][Dab][Dab]FL[Dab][Dab]T; lactam 4-C; configuration not given here)
inactive: S. cerevisiae deletion strains, locus YJR075W, strain HOC1, hits give low values 0.997 | S. cerevisiae deletion strains, locus YKL009W, strain mrt4, hits give low values 0.99 | S. cerevisiae deletion strains, locus YKL068W, hits give low values 1 | S. cerevisiae deletion strains, locus YKL085W, strain MDH1 (second series), hits give low values 0.998 | S. cerevisiae deletion strains, locus YKL085W, strain MDH1, hits give low values 0.998 | S. cerevisiae deletion strains, locus YKL160W, strain elf1, hits give low values 0.97 | S. cerevisiae deletion strains, locus YKL190W, strain CNB1, hits give low values 0.991 | S. cerevisiae deletion strains, locus YKR001C, strain vps1, hits give low values 0.987 | S. cerevisiae deletion strains, locus YKR026C, strain gcn3, hits give low values 1 | S. cerevisiae deletion strains, locus YKR091W, strain srl3, hits give low values 1.01 | S. cerevisiae deletion strains, locus YLL001W, strain dnm1, hits give low values 0.989 | S. cerevisiae deletion strains, locus YLL026W, hits give low values 1.02 | S. cerevisiae deletion strains, locus YLL041C, strain sdh2, hits give low values 0.995 | S. cerevisiae deletion strains, locus YLR027C, strain aat2, hits give low values 0.988 | S. cerevisiae deletion strains, locus YLR039C, strain RIC1, hits give low values 1.04 | S. cerevisiae deletion strains, locus YLR058C, strain SHM2, hits give low values 1 | S. cerevisiae deletion strains, locus YLR102C, strain apc9, hits give low values 1.01 | S. cerevisiae deletion strains, locus YLR113W, strain HOG1, hits give low values 0.986 | S. cerevisiae deletion strains, locus YLR221C, strain rsa3, hits give low values 0.988 | S. cerevisiae deletion strains, locus YLR258W, strain gsy2, hits give low values 0.978 | S. cerevisiae deletion strains, locus YLR262C, strain YPT6 (second series), hits give low values 1.04 | S. cerevisiae deletion strains, locus YLR262C, strain YPT6, hits give low values 1.05 | S. cerevisiae deletion strains, locus YLR268W, strain sec22, hits give low values 1.05 | S. cerevisiae deletion strains, locus YLR320W, strain mms22, hits give low values 0.957 | S. cerevisiae deletion strains, locus YLR330W, strain CHS5, hits give low values 1 | S. cerevisiae deletion strains, locus YLR342W, strain FKS1 (second series), hits give low values 0.95 | S. cerevisiae deletion strains, locus YLR342W, strain FKS1, hits give low values 0.995 | S. cerevisiae deletion strains, locus YLR357W, strain rsc2, hits give low values 0.968 | S. cerevisiae deletion strains, locus YLR370C, strain arc18, hits give low values 0.979 | S. cerevisiae deletion strains, locus YLR371W, strain rom2, hits give low values 1.01 | S. cerevisiae deletion strains, locus YLR384C, strain iki3, hits give low values 0.981 | S. cerevisiae deletion strains, locus YLR418C, strain cdc73, hits give low values 1.02 | S. cerevisiae deletion strains, locus YML016C, strain PPZ1, hits give low values 0.992 | S. cerevisiae deletion strains, locus YML032C, strain rad52, hits give low values 1.02 | S. cerevisiae deletion strains, locus YML120C, strain ndi1, hits give low values 0.985 | S. cerevisiae deletion strains, locus YML124C, strain tub3, hits give low values 1.01 | S. cerevisiae deletion strains, locus YMR058W, strain fet3, hits give low values 0.984 | S. cerevisiae deletion strains, locus YMR078C, strain ctf18, hits give low values 1.01 | S. cerevisiae deletion strains, locus YMR125W, strain sto1, hits give low values 0.993 | S. cerevisiae deletion strains, locus YMR129W, hits give low values 1 | S. cerevisiae deletion strains, locus YMR205C, strain PFK2, hits give low values 0.957 | S. cerevisiae deletion strains, locus YMR223W, strain ubp8, hits give low values 0.975 | S. cerevisiae deletion strains, locus YMR231W, strain pep5, hits give low values 1 | S. cerevisiae deletion strains, locus YMR263W, strain SAP30, hits give low values 1.02 | S. cerevisiae deletion strains, locus YMR307W, strain GAS1, hits give low values 0.984 | S. cerevisiae deletion strains, locus YNL067W, strain RPL9B, hits give low values 1.01 | S. cerevisiae deletion strains, locus YNL071W, strain lat1, hits give low values 1.02 | S. cerevisiae deletion strains, locus YNL128W, strain TEP1, hits give low values 0.982 | S. cerevisiae deletion strains, locus YNL153C, strain GIM3, hits give low values 1.02 | S. cerevisiae deletion strains, locus YNL183C, strain NPR1, hits give low values 0.944 | S. cerevisiae deletion strains, locus YNL209W, strain ssb2, hits give low values 1 | S. cerevisiae deletion strains, locus YNL233W, strain BNI4, hits give low values 0.992 | S. cerevisiae deletion strains, locus YNL248C, strain rpa49, hits give low values 0.989 | S. cerevisiae deletion strains, locus YNL250W, strain rad50, hits give low values 0.996 | S. cerevisiae deletion strains, locus YNL271C, strain bni1, hits give low values 1.01 | S. cerevisiae deletion strains, locus YNL298W, strain CLA4, hits give low values 0.997 | S. cerevisiae deletion strains, locus YNL307C, strain MCK1, hits give low values 1.01 | S. cerevisiae deletion strains, locus YNL322C, strain KRE1 (second series), hits give low values 0.976 | S. cerevisiae deletion strains, locus YNL322C, strain KRE1, hits give low values 0.991 | S. cerevisiae deletion strains, locus YNR049C, strain mso1, hits give low values 0.997 | S. cerevisiae deletion strains, locus YNR052C, strain pop2, hits give low values 0.979 | S. cerevisiae deletion strains, locus YOL006C, strain TOP1, hits give low values 0.992 | S. cerevisiae deletion strains, locus YOL012C, strain htz1 1.19 | S. cerevisiae deletion strains, locus YOL147C, strain pex11, hits give low values 1.01 | S. cerevisiae deletion strains, locus YOR001W, strain rrp6, hits give low values 0.97 | S. cerevisiae deletion strains, locus YOR061W, strain CKA2, hits give low values 0.991 | S. cerevisiae deletion strains, locus YOR069W, strain VPS5, hits give low values 1 | S. cerevisiae deletion strains, locus YOR070C, strain gyp1, hits give low values 0.995 | S. cerevisiae deletion strains, locus YOR080W, strain dia2, hits give low values 0.991 | S. cerevisiae deletion strains, locus YOR083W, strain WHI5, hits give low values 0.97 | S. cerevisiae deletion strains, locus YOR106W, strain vam3, hits give low values 0.987 | S. cerevisiae deletion strains, locus YOR136W, strain idh2, hits give low values 1 | S. cerevisiae deletion strains, locus YOR144C, strain elg1, hits give low values 1 | S. cerevisiae deletion strains, locus YOR184W, strain ser1, hits give low values 1.01 | S. cerevisiae deletion strains, locus YOR231W, strain MKK1, hits give low values 0.978 | S. cerevisiae deletion strains, locus YOR265W, strain rbl2, hits give low values 0.986 | S. cerevisiae deletion strains, locus YOR270C, strain vph1, hits give low values 0.963 | S. cerevisiae deletion strains, locus YOR290C, strain snf2, hits give low values 0.963 | S. cerevisiae deletion strains, locus YOR316C, strain cot1, hits give low values 1 | S. cerevisiae deletion strains, locus YPL051W, strain arl3, hits give low values 0.963 | S. cerevisiae deletion strains, locus YPL055C, strain LGE1, hits give low values 0.994 | S. cerevisiae deletion strains, locus YPL078C, strain atp4, hits give low values 0.972 | S. cerevisiae deletion strains, locus YPL106C, strain sse1, hits give low values 0.956 | S. cerevisiae deletion strains, locus YPL240C, strain hsp82, hits give low values 0.981 | S. cerevisiae deletion strains, locus YPL241C, strain CIN2, hits give low values 1 | S. cerevisiae deletion strains, locus YPL256C, strain CLN2, hits give low values 0.994 | S. cerevisiae deletion strains, locus YPR119W, strain clb2, hits give low values 0.999 | S. cerevisiae deletion strains, locus YPR141C, strain kar3, hits give low values 1.01 | S. cerevisiae deletion strains, locus YPR163C, strain tif3, hits give low values 1.02 | S. cerevisiae deletion strains, locus YPR167C, strain met16, hits give low values 1 | S. cerevisiae deletion strains, strain wtn01, hits give low values 1.01 | S. cerevisiae strains, strain wild type, hits give low values 0.99
